From PubChem BioAssay (Tox21)
Values without a mark were called inactive. Results filed as inconclusive are left out. A call without a number means that no potency is given here. The source made the active and inactive calls. Unless noted, calls come from the whole dose curve; as a rule, active = well fitted curve in the direction sought with a large enough effect in the repeat runs; inconclusive = weak or mixed curves; inactive = no such curve, though single readings can be large; an effect the other way counts as inactive or inconclusive.

Experiments:
[1] = A CellTox Green Cytotoxicity Assay to monitor cytotoxicity in HepG2 cells - 8 hour (AID 1224890); note: nearly all actives have a fitted effect of over 45% in size
Procedure, shortened: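 HepG2, 600 cells/well premixed w/ CellTox Green; 5 h settle, 37 C/5% CO2; pintool cpd add (DMSO); 37 C, 40 h; fluorescence read at 0, 8, 16, 24, 32, 40 h.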

[2] = qHTS assay to identify small molecule antagonists of the androgen receptor (AR) signaling pathway using the MDA cell line in the presence of 0.5 nM R1881 - cell viability counter screen (AID 1259242); note: nearly all actives have a fitted effect of over 45% in size
Procedure, shortened: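 Live-cell protease fluorescence, CellTiter-Fluor, 30 min at 37C. Cells: MDA-kb2, 3,000/well, preincubated 5 hr. Compounds plus 0.5 nM R1881 final, 16 hr, 37C, 0% CO2.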

[3] = biological target: Estrogen receptor (Homo sapiens) (UniProt P03372); assay: qHTS assay to identify small molecule antagonists of the estrogen receptor alpha (ER-alpha) signaling pathway using the BG1 cell line in the presence of 0.1 nM 17-beta-estradiol (AID 1259244); note: nearly all actives have a fitted effect of over 50% in size
Sequence of Estrogen receptor (Homo sapiens) (P03372 whole entry, looked up): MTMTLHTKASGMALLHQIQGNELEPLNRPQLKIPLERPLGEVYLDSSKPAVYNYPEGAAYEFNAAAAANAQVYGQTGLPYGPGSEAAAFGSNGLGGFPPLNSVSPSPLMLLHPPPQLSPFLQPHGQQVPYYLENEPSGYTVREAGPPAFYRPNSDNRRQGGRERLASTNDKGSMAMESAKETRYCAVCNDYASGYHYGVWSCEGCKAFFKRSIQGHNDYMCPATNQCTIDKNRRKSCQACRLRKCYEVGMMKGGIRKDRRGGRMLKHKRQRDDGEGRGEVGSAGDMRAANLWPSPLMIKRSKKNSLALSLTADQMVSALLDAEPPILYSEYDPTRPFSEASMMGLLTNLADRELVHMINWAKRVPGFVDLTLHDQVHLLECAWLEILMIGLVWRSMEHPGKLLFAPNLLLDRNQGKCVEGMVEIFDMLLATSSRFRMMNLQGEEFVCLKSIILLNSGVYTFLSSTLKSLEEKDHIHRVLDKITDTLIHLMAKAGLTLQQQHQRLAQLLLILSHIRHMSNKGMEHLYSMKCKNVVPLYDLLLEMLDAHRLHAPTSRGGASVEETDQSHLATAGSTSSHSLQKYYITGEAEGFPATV
Procedure, shortened: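 Luminescence after ONE-Glo (30 min, room temperature) measured ERE-luciferase activity in VM7Luc4E2 cells treated 22 h with compound and 0.1 nM final 17beta-estradiol as stimulator.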

[4] = qHTS assay to identify small molecule HDAC inhibitors (AID 1259364); note: potency is the fitted concentration of half-maximal effect;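 note: wild-type HCT-116 cells with endogenous class I/II HDAC activity; nearly all actives have a fitted effect of over 45% in size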
Procedure, shortened: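 HCT-116 (wild type), 1,500 cells/well, overnight; compound 2 hr 37C 5% CO2; HDAC-Glo I/II reagent 30 min RT; luminescence readout.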

[5] = qHTS assay to identify small molecule HDAC inhibitors - cell viability counter screen (AID 1259365); note: series mostly up to about 92 µM; nearly all actives have a fitted effect of over 50% in size
Procedure, shortened: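 Viability readout: CellTiter-Glo luminescence. Wild-type HCT-116 cells, 2hr compound treatment following overnight attachment at 37 C.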

[6] = qHTS assay to identify small molecule agonists of the sonic hedgehog signaling (Shh) pathway - cell viability counter screen (AID 1259366); note: nearly all actives have a fitted effect of over 50% in size
Procedure, shortened: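 Viability measured fluorometrically (CellTiter-Fluor, 1hr, 37C) in 3T3 Gli1-Luc reporter cells after 23hr compound exposure within a 24hr incubation at 37C/5% CO2.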

[7] = qHTS assay to identify small molecule antagonists of the sonic hedgehog signaling (Shh) pathway - cell viability counter screen (AID 1259367); note: nearly all actives have a fitted effect of over 55% in size
Procedure, shortened: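 Cytotoxicity was assessed in parallel with Shh reporter activity by measuring live-cell protease fluorescence (CellTiter-Fluor) in NIH/3T3 cells stably carrying Gli1-Luc, treated with compound under conditioned medium stimulation for 23 hr plus 1 hr reagent incubation.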

[8] = qHTS assay to identify small molecule agonists of the sonic hedgehog signaling (Shh) pathway (AID 1259368; calls by dose curve;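 note: NIH/3T3-derived 3T3Gli1-Luc cells carrying a stable Gli1-driven firefly luciferase reporter; series mostly up to about 92 µM; nearly all actives have a fitted effect of over 15% in size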)
Procedure, shortened: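 Read-out: firefly luciferase luminescence from a Gli1 response element reporter stably integrated in NIH/3T3-derived 3T3Gli1-Luc cells, measured 30 min at room temperature after reagent addition. Compound exposure lasted 24 hr at 37 C, 5% CO2.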

[9] = qHTS assay to identify small molecule agonists of the androgen receptor (AR) signaling pathway in the presence of an antagonist - cell viability counter screen (AID 1259379); note: nearly all actives have a fitted effect of over 25% in size; note: potency is the fitted concentration of half-maximal effect
Procedure, shortened: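 Viability counter screen: CellTiter-Fluor fluorescence, measured in the same wells as the luciferase read-out. MDA-kb2 cells, 3,000/well, with nilutamide at 3.0uM final and compounds at 15 concentrations, 16 hr at 37C, 0% CO2.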

[10] = qHTS assay to identify small molecule agonists of the estrogen receptor beta (ER-beta) signaling pathway - cell viability counter screen (AID 1259380); note: nearly all actives have a fitted effect of over 30% in size
Procedure, shortened: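 Luminescence read-out (CellTiter-Glo, 30 min, room temp) taken in the same wells as the beta-lactamase reporter assay; ER-beta-UAS-bla HEK293T cells exposed to DMSO-dissolved compounds for 16 hr at 37C in 2% charcoal-stripped FBS medium.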

[11] = qHTS assay to identify small molecule antagonists of the estrogen receptor beta (ER-beta) signaling pathway - cell viability counter screen (AID 1259382); note: series mostly up to about 92 µM; nearly all actives have a fitted effect of over 55% in size
Procedure, shortened: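 Luminescent ATP read-out (CellTiter-Glo, 30 min, RT) taken in the same wells as the bla reporter assay. HEK293T ER-beta-UAS-bla cells in 2% charcoal-stripped FBS were exposed to compounds with 1nM E2 for 16 hr at 37C.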

[12] = biological target: Estrogen receptor (Homo sapiens) (UniProt P03372); assay: qHTS assay to identify small molecule agonists of the estrogen receptor alpha (ER-alpha) signaling pathway in the presence of an antagonist (AID 1259383; calls by dose curve; note: top concentration of the series differs between compounds; nearly all actives have a fitted effect of over 15% in size)
Procedure, shortened: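 Luciferase luminescence (ONE-Glo, 30min at room temperature) measured in VM7Luc4E2 cells after 22hr compound exposure at 15 concentrations, with 10.0nM ICI-182,780 final present; cells express endogenous ER-alpha and carry four EREs upstream of luciferase.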

[13] = qHTS assay to identify small molecule agonists or antagonists of the thyroid stimulating hormone receptor (TSHR) signaling pathway - wild type cell line counter screen (AID 1259384; calls by dose curve)
Procedure, shortened: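 Wild-type HEK293 cells were plated 18 h at 37 C/5% CO2, pin-dosed with compound plus Ro20-1724 medium, held 30 min at room temperature, then given cAMP-d2 and anti-cAMP-cryptate; fluorescence was read after 1 h. Fifteen concentrations, triplicate.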

[14] = qHTS assay to identify small molecule antagonists of the sonic hedgehog signaling (Shh) pathway (AID 1259369; calls by dose curve; note: nearly all actives have a fitted effect of over 45% in size)
Procedure, shortened: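 Luminescence readout: firefly Luc under Gli1 response element in 3T3Gli1-Luc cells (NIH/3T3 clone). Antagonist mode, stimulation by conditioned medium; compound exposure 24hr at 37 C, 5% CO2.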

[15] = biological target: Estrogen receptor beta (Homo sapiens) (UniProt Q92731); assay: qHTS assay to identify small molecule agonists of the estrogen receptor beta (ER-beta) signaling pathway (AID 1259377; active = well fitted activation curve with a large enough effect in the signal ratio in the repeat runs, not every such curve was filed as active; the % refers to the signal ratio)
Sequence of Estrogen receptor beta (Homo sapiens) (Q92731 whole entry, looked up): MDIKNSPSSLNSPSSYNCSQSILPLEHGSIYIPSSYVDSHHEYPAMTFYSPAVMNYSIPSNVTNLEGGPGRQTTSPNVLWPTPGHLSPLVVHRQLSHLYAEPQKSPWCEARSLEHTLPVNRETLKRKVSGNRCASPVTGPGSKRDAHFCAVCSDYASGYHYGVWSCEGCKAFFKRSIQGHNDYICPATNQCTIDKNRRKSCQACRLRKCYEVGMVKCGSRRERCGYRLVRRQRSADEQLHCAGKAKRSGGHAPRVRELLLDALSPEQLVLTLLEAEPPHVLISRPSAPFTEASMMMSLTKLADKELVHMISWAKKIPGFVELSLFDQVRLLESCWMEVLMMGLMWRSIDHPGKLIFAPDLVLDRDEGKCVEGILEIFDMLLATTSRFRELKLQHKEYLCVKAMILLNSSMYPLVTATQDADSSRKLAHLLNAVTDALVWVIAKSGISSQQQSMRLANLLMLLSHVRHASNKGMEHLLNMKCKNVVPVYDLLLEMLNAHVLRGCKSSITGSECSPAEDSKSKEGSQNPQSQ
Procedure, shortened: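 A UAS-controlled beta-lactamase reporter in ER-beta-UAS-bla HEK293T cells reports receptor activation. Compounds act for 16 hr at 37C in 2% charcoal-stripped serum, and a FRET substrate is read by fluorescence after 2 hours.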

[16] = biological target: Estrogen receptor beta (Homo sapiens) (UniProt Q92731); assay: qHTS assay to identify small molecule antagonists of the estrogen receptor beta (ER-beta) signaling pathway (AID 1259378; active = well fitted inhibition curve with a large enough effect in the signal ratio in the repeat runs, not every such curve was filed as active; the % refers to the signal ratio)
Procedure, shortened: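 ER-beta-UAS-bla HEK293T (GripTite) cells in 2% charcoal-stripped FBS medium were preincubated 6 hr at 37C, dosed with compound, then stimulated with 1 nM E2 (final) for 16 hr; beta-lactamase reporter read by B/G FRET fluorescence after 2 hr substrate loading.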

[17] = biological target: Androgen receptor (Homo sapiens) (UniProt P10275); assay: qHTS assay to identify small molecule antagonists of the androgen receptor (AR) signaling pathway using the MDA cell line in the presence of 0.5 nM R1881 (AID 1259243); note: nearly all actives have a fitted effect of over 50% in size
Sequence of Androgen receptor (Homo sapiens) (P10275 whole entry, looked up): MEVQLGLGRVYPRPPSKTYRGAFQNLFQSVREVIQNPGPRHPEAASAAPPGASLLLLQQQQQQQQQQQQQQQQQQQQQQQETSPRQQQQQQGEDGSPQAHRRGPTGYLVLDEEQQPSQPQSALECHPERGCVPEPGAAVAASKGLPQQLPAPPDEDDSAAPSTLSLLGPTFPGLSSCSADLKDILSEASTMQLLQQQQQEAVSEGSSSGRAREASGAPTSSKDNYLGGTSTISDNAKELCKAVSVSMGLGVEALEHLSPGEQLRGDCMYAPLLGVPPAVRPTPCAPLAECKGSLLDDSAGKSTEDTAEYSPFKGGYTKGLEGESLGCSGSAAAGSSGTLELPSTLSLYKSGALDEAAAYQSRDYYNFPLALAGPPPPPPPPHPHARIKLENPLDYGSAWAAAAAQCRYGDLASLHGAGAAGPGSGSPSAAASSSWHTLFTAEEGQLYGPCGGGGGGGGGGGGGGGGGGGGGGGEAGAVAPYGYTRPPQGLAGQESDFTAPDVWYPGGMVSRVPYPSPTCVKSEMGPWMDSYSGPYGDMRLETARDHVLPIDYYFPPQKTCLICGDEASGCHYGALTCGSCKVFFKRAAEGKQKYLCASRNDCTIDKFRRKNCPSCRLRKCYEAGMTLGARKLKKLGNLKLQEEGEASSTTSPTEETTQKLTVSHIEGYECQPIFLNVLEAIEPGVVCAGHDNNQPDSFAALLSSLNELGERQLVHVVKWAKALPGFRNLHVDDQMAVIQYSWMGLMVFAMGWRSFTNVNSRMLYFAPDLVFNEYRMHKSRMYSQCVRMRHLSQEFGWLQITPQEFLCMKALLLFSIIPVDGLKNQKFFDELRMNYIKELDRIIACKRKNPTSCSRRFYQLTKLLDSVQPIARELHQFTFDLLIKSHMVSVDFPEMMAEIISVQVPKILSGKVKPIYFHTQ
Procedure, shortened: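 MDA-kb2, MMTV-luc (AR/GR elements); 3,000 cells/well; cpd + 0.5 nM R1881 final; 16 hr 37C, 0% CO2; ONE-Glo 30 min RT; luminescence.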

[18] = biological target: Androgen receptor (Homo sapiens) (UniProt P10275); assay: qHTS assay to identify small molecule agonists of the androgen receptor (AR) signaling pathway in the presence of an antagonist (AID 1259381; calls by dose curve; note: nearly all actives have a fitted effect of over 15% in size)
Procedure, shortened: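 Luciferase read-out (ONE-Glo, 30min room temperature) in MDA-kb2 MMTV-reporter cells; agonist mode run in presence of AR antagonist nilutamide, 3.0uM final. Compounds tested as 15-point series, 16hr exposure at 37C, 0% CO2.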

[19] = qHTS assay to identify small molecule phospholipidosis (PLD) inducers (AID 1259344; active = well fitted curve in the direction sought with a large enough effect; an effect the other way counts as inactive or inconclusive)
Procedure, shortened: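 Cells (HepG2, 900 per well) attach for 4 h, receive LipidTOX Red and compound together, incubate 24 h at 37 C, are fixed 30 min with paraformaldehyde/Hoechst, then imaged at one site per well.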

[20] = qHTS assay to identify small molecule antagonists of the estrogen receptor alpha (ER-alpha) signaling pathway using the BG1 cell line in the presence of 0.1 nM 17-beta-estradiol - cell viability counter screen (AID 1259241); note: nearly all actives have a fitted effect of over 40% in size
Procedure, shortened: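 The cell line endogenously expresses full-length ER-alpha and carries four EREs driving luciferase. Cells are cultured 5 days hormone-free, treated 22 hr with compounds and 0.1 nM estradiol, then viability is read by fluorescence.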

Row | Compound | outcome [1] | outcome [2] | Potency [3] | Potency [4] | outcome [5] | Potency [6] | Potency [7] | outcome [8] | Potency [9] | Potency [10] | outcome [11] | outcome [12] | outcome [13] | Potency [14] | Potency [15] | outcome [16] | Potency [17] | Potency [18] | outcome [19] | Potency [20]
1 | CCNC(=O)C1CC(C)CCC1C(C)C (configuration not stated) | inactive | inactive | inactive | inactive | inactive | inactive | inactive | inactive | inactive | inactive | inactive | inactive | inactive |  |  |  |  |  |  | 
2 | CCCCCCOC(=O)CC | inactive | inactive | inactive | inactive | inactive | inactive | inactive | inactive | inactive | inactive | inactive | inactive |  | inactive | inactive | inactive |  |  |  | 
3 | COc1ccc2nc(SCc3ncc(C)c(OC)c3C)[nH]c2c1 | inactive | inactive | inactive | inactive | inactive | inactive | inactive | inactive | inactive |  | inactive | inactive | inactive | inactive |  |  | inactive | inactive |  | 
4 | Cc1cc(Cl)c(C)cc1Cl | inactive | inactive |  | inactive | inactive | inactive | inactive | inactive | inactive | inactive | inactive |  |  |  | inactive | inactive | inactive | inactive |  | 
5 | CCCC(=O)C(C)=O | inactive | inactive | inactive | inactive | inactive | inactive | inactive | inactive | inactive | inactive | inactive | inactive | inactive | inactive | inactive | inactive |  |  |  | 
6 | CC(=O)Nc1ccc(S(=O)(=O)Nc2ccc([N+](=O)[O-])cc2)cc1 | inactive | inactive | inactive | inactive | inactive |  |  | inactive | 23.7 µM (active) | inactive | inactive |  | inactive |  |  |  |  |  | inactive | 
7 | C[C@@H]1O[C@@H](O[C@@H]2[C@@H](O)[C@H](OCCc3ccc(O)c(O)c3)O[C@H](CO[C@@H]3O[C@H](CO)[C@@H](O)[C@H](O)[C@H]3O)[C@H]2OC(=O)/C=C/c2ccc(O)c(O)c2)[C@H](O)[C@H](O)[C@H]1O | inactive | inactive |  | inactive | inactive |  |  | inactive |  | inactive | inactive |  |  | inactive |  |  |  |  |  | 
8 | O=C(OCC(COC(=O)c1cccnc1)(COC(=O)c1cccnc1)COC(=O)c1cccnc1)c1cccnc1 |  | inactive | inactive | inactive | inactive | inactive | inactive | inactive | inactive | inactive | inactive | inactive | inactive | inactive | inactive |  | inactive | inactive | inactive | inactive
9 | Nc1ncnc(Nc2ccccc2)n1 | inactive | inactive | inactive | 10.6 µM (active) | inactive | inactive | inactive | inactive | inactive | inactive | inactive | inactive | inactive | inactive | inactive | inactive |  |  | inactive | 
